A number with no mark means an inactive call.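 Rule for the calls: active = MAPPIT score above the 99th percentile of random reference set scores in the same batch; inactive = at or below it.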

Common to all, as to test: MAPPIT interaction score (arbitrary units); higher = stronger binary interaction signal, active = hit call of the paper
The target of one assay is CCT6. The settings on record: MAPPIT configuration: N-N; pair source set: DPIM.
The target in a further assay is Spt7. The settings on record: MAPPIT configuration: N-N; pair source set: Curagen_high_conf.
Another assay concerns the target CAP. The settings on record: MAPPIT configuration: N-N.
The target of another assay is Fkbp12. The settings on record: MAPPIT configuration: N-N; pair source set: Curagen_low_conf.
The next assay addresses ND-75. The settings on record: MAPPIT configuration: N-N; pair source set: Curagen_low_conf.
The target in another assay is Pax. The settings on record: MAPPIT configuration: N-N; pair source set: screen_2.
Another assay concerns the target vlc. The settings on record: MAPPIT configuration: N-C; pair source set: screen_3.
In the next assay the target is CCT3. The settings on record: MAPPIT configuration: N-N; pair source set: DPIM.
Another assay has as its target CASK. The settings on record: MAPPIT configuration: N-C; pair source set: screen_4.
Another assay deals with CG30324. The settings on record: MAPPIT configuration: N-C; pair source set: screen_4.
The target of a further assay is stck. The settings on record: MAPPIT configuration: N-C; pair source set: screen_3.
The target of the next assay is CCT7. The settings on record: MAPPIT configuration: N-N; pair source set: DPIM.
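Note: HEK293T cells with Epo stimulation, STAT-responsive firefly luciferase reporter, fold induction versus unstimulated cells divided by the larger fold induction of two negative controls lacking either bait or prey.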

B1: CG8230 (protein)
chain: MGINVSRTADLGSNQWLQRFVGRQHIAHDDEAFWNGLLNYNIVLPENSQDQLNLDSRLEALCQSFIGNNLKTGNFGSLVTVFLEKTSELLSLSDQESNMHVWQTFNALFIIRSLVKYINETGSEFQLLQHFEAMPNAELLQAALEQQQQTPAESATIAMEATEQSAAAAVPVIVDGSKFETFIDALVNLIVVIPVKEFTYHLHLEAVNMLITLLSVHLFAQQPTDKSIVFRTVFKCQHANVLMSALLHFVARIVEVPHTMFGSSSAGSFVFGIAESLLSIFTFRKQPDILKAGQAAGGGELSQRFRTHYPLANQSLLLILILTNHCTAQDNAYRTSLFSCADSKDSPKQGAVSFQIDFSAVYETLCTIVTIDQATLLLYLLLHRNERFYRFVMQQQDLEQLVIPILQTLYNAPDSNSHHIYMSLIVLLILSEDEGFNKNVHTIMLKNITWYTERTISEISLGGILILIVIRTIQYNMLKMRDKYLHTNCLAALANMSGHFRALHPYVAQRLVSLFETLARKHTRLDAQLKEPADSAVFVNVSTTPEDMLQDLSVLEEVLRMVLEILNSCLTNQLVYCPNLVYTLLYKRSVFEGFRSHHAFQDVIQNIDMVVGFFSSRLQRVQEQRGELGVNEVLEVISKGASQWSSDRLRKFPDLKFKYVEEDAPEEFFIPYVWTLVCKYGCVHFSSESIKSVTTDIAC
Take B1: the MAPPIT interaction score was 3.15 (active) with CCT6 and -0.0669 with Spt7.

B2: Vinc (protein)
chain: MPVFHTKTIESILDPVAQQVSRLVILHEEAEDGNAMPDLSRPVQVVSAAVANLVKVGRDTINSSDDKILRQDMPSALHRVEGASQLLEEASDMLRSDPYSGPARKKLIEGSRGILQGTSSLLLCFDESEVRKIIQECKRVLDYLAVAEVINTMEQLVQFLKDLSPCLSKVHREVGAREKELTHQVHSEILVRCLEQVKTLAPILICSMKVYIHIVEQQGRGAEEAAENRNYLAARMSDELQEIIRVLQLTTYDEDTSELDNLTVLKKLSNAISNKMEQANEWLSNPYALRGGVGEKALRQVIDNATEISERCLPQDSYPIRKLADEVTAMANTLCELRQEGKGQSPQAESLVRGIRDRMGELKSLVHQAVLGVDKAGVQQTAHTIQGRLEQAVKWLQHPEINDGGLGERAINLIVEEGRKVAEGCPGHQKAEIQQLCDEVERLKRQAAGSGPAAKQAAKQLTQKLYELKAAIQNALVNRIVQDFMDVSTPLKQFTEAVLQPEGTPGREQNFNQKSNNLQAFSDRASKTSRMVAAGGACGNKKIAEILLSSAAQVDSLTPQLISAGRIRMNYPGSKAADEHLQNLKQQYADTVLRMRTLCDQATDPADFIKTSEEHMQVYAKLCEDAIHARQPQKMVDNTSNIARLINRVLLVAKQEADNSEDPVFTERLNAAANRLERSLPAMVGDAKLVATNIADPAAAAAWKNSFQRLLGDVREVRDAIAPPQPPPLPTSLPPPIPELSALHLSNQNAERAPPRPPLPREGLAPVRPPPPETDDEDEGVFRTMPHANQPILIAARGLHQEVRQWSSKDNEIIAAAKRMAILMARLSELVLSDSRGSKRELIATAKKIAEASEDVTRLAKELARQCTDRRIRTNLLQVCERIPTIGTQLKILSTVKATMLGAQGSDEDREATEMLVGNAQNLMQSVKETVRAAEGASIKIRSDQTSNRLQWVRRQPWYQY
On to B2, for which the MAPPIT interaction score is 2.34 in the assay with CAP (pair source set: Lit-BM-16), 0.498 with Fkbp12, -0.456 in the assay with ND-75 and 5.44 (active) in the assay with Pax.

B3: Vps28 (protein)
chain: MQEQSPELYEEVKLFRNAREREKYDNMADLYAIINTIQQLEKAYIRDCITPQEYTAACSKYLVQYKVAFKQVQCDEFPSVETFVKKFRLDCPAALERIREDRPITIRDDKGNTSKCIAEIVSLFITIMDKLRLQINTMDALQPDVKDLADNMNRLSLIPEDFDAKLKVEKWLGSLNEMQASDELSEGQVRQFLFDLESAYADFNKLLHSQ
Consider B3, for which the MAPPIT interaction score was 1.33 in the assay with CAP (pair source set: screen_1) and 1.09 with vlc.

B4: Lst8 (protein)
chain: MGDQQQLILATGGYDHTIKVWQAHTGNCIKTMRFVETSQVNALDRTPDKTRLAACGYQCIRLYDLESNCTAPVINFDGVQKNVTRLGFQEDGNWMFTAGEDHHVRIWDMIAAPPHCSRIFDCEAPVNAACLHPNQVEIAMGSQNGSVFLWDVKSERHERIVPEVDASIQDVAISPDGRYLAAANNKGNCYIWSLTSQDQKMSTLRPNRKIPAHSRYILRCKFSPDSRLLLTTSGDGTVCIWKTDDFSKWRELCIENYWVWDAAFSADSKWLFTASSDGIARLWKLQTKSSIRDYTGHTKAITALSFKDEIVGK
As for B4, in the assay with CCT3, the MAPPIT interaction score was 0.335.

B5: Mlp60A (protein)
chain: MPFVPVETPKCPACGKSVYAAEERVAGGYKFHKTCFKCSMCNKALDSTNCTEHEKELFCKNCHGRKYGPKGYGFGGGAGCLSTDTGAHLNRE
For the molecule B5, the MAPPIT interaction score in the assay with CASK is 1.2; with CG30324 it was 3.25; in the assay with stck it was 4.22 (active).

B6: CG4511 (protein)
chain: MANILENQLFTAAKTIEQQLDQQLDRLDNLDSDDLKVLREQRLREMKDLNNKKQEWLRNGHGTYTELADEKEFFEMSKKSPNIVCHFYRDSTERCKIVDMHLKILAAKHVEAKFCKVNAEKTPFLTQRLRIKVIPTIALVKDSKTKDFIVGFTDLGNCDDFATEMLEWRIAHSGAIDYKGDLMQPPDVKRKPFINRPQKTIRGGYDSDDSDIDLDD
Turning to B6, in the assay with CCT7, the MAPPIT interaction score is 0.524.

The values above are taken from the supplement of paper PMC10105736.
